Results: PubChem BioAssay AID540280 (National Center for Advancing Translational Sciences (NCATS), 2011)
Some of the results follow. Calls of active or inactive are those of the source. Calls follow the shape of the full dose curve.

target: DNA polymerase beta (Homo sapiens) (UniProt P06746); assay: Inhibitors of DNA Polymerase Beta: Hit validation; details: Pol beta primer extension/strand displacement, fluorescence kinetic
Source text: The base excision repair system in human cells is a target for therapeutic modulation of the response to irradiation treatment and DNA-damaging drugs. A key enzyme in this system is the bi-functional DNA polymerase known as DNA polymerase Beta (Pol Beta). The following is a homogeneous kinetic assay to study the primer extension and strand-displacement reaction catalyzed by pol beta.
A stepwise description of the 1536-well assay is shown in next Table. Three microliters of reagents (buffer in column 3 and 4 as negative control and 10 nM Pol beta in columns 1, 2, and 5-48) was dispensed into 1,536-well black solid-bottomed plate. Compounds (23 nL) were transferred via Kalypsys pin tool equipped with 1536-pin array (10 nL slotted pins, V&P Scientific, San Diego, CA). The plates were incubated for 15 min at room temperature, and 1 uL substrate (50 nM final concentration) were added to start the reaction and immediately read at 0 min read on Viewlux reader. The plate were further incubated for 10 min at room temperature, and then read on Viewlux again. Throughout the screen, reagent bottle and all liquid lines were chilled and made light-tight to minimize reagent degradation. All screening operations were performed on a fully integrated robotic system (Kalypsys, San Diego, CA) containing one RX-130 and two RX-90 anthropomorphic robotic arms (Staubli, Duncan, SC). Library plates were screened starting from the lowest and proceeding to the highest concentration, and a double-dipping step of the highest concentration was required to access higher concentrations of compounds. Vehicle-only plates, with DMSO being pin-transferred to the entire column 5-48 compound area, were inserted uniformly at the beginning and the end of each library in order to monitor for and record any shifts in the background, which can be affected by reagent dispensers or loss in enzyme activity overtime. Screening data were corrected, normalized, and concentration-effect relationships were derived by using publicly-available curve fitting algorithms developed in-house (http://ncgc.nih.gov/pub/openhts). A four parameter Hill equation was fitted to the concentration-response data by minimizing the residual error between the modeled and observed responses.
Potency is read from the fitted curve at half-maximal effect.

Potency, active:
O=C(Nc1ccc(S(=O)(=O)Nc2nccs2)cc1)c1cc(-c2ccncc2)nc2ccccc12 25.1 µM, Cc1c(CCC(=O)O)c(=O)oc2c(C)c(OCc3ccccc3Cl)ccc12 12.6 µM, Cc1c(CC(=O)N2CCN(C(=O)C3COc4ccccc4O3)CC2)c(=O)oc2c(O)c(O)ccc12 (configuration not stated) 2.24 µM, COc1cc([C@H](Cc2ccccc2)NC(C)=O)oc(=O)c1 28.2 µM, COc1ccc(Cc2nnc(NC(=O)Cc3cccs3)s2)cc1 6.31 µM, Cc1ccc(C(=O)Oc2coc(CSc3nnc(NC(=O)c4cccs4)s3)cc2=O)cc1C 31.6 µM, Cc1ccc2nc(-c3ccncc3)cc(C(=O)Nc3ccc(OC(F)F)cc3)c2c1 35.5 µM
